Assay outcomes (PubChem)
Hits are enriched below; roughly 7.9% of the tested compounds scored in any of these assays.
HCMV antiviral: qHTS Assay for inhibitors of the human cytomegalovirus (HCMV) | 410,000 tested, 4.5% active | activity change, negative = inhibition, % at 57.5 µM | HFF cells, HCMV-luciferase reporter, 72 h; active compounds read low | AID 1259415, 2018; in the data active = activity change below about -60%; inconclusive = no clear call, values can overlap the other calls; inactive = above about -39%
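Luciferase read-out from HCMV-luciferase-infected HFFs (MOI 1 PFU/cell) 72 h post infection at 37C; compounds added after 16 h cell attachment; activity normalized between buffer-only basal and Salinomycin (10uM) inhibitor controls.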
LASV entry inh: qHTS for Inhibitors of binding or entry into cells for Lassa Virus. Lassa virus pseudotype entry inhibition, cell reporter. Potency, µM (titrated, usually from 37.9 µM), without a hit: at the highest dose activity change, negative = inhibition, most hits filed as inhibitors. 300,000 tested, 1.2% active; calls by dose curve; tested in HEK293 cells; also: potency is read from the fitted curve at half-maximal effect; nearly all actives have a fitted effect of over 50% in size
MARV entry inh: qHTS for inhibitors of binding or entry into cells for Marburg Virus; Marburg virus pseudotyped entry inhibition, cell reporter; 300,000 tested, 1.8% active; Potency, µM (highest dose often 37.8 µM), inactives show at the highest dose activity change, negative = inhibition, actives largely listed as inhibitors; AID 540276, 2011; calls by dose curve; tested in HEK293 cells; also: potency is read from the fitted curve at half-maximal effect
HCV inhibitor: qHTS Assay for Inhibitors of Hepatitis C Virus (HCV) | 340,000 tested, 3.4% active | Potency, µM (doses to about 41.8 µM), for the others: at the highest dose activity change, negative = inhibition, most hits filed as inhibitors | Huh7.5.1 HCVcc-Cre infection, luciferase reporter, 44 h; active = well fitted inhibition curve with a large enough effect; inconclusive = small, poorly fitted or top-dose-only effect, or another doubt; inactive = no such curve, though single readings can be large or run the other way; also: potency is read from the fitted curve at half-maximal effect
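Whole-lifecycle infectious HCVcc-Cre system; cells 1,000/well, compound then virus (~0.5 moi) added 4 h after plating, 44 h culture. Luciferase read 15 sec following 15 min substrate incubation, room temp.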
FMDV inh: High Throughput Screening for Foot and Mouth Disease Virus Antivirals. FMDV antiviral cell-based qHTS. Potency, µM (top dose mostly 57.9 µM), for the others: top-dose activity change, negative = inhibition, hits mostly inhibitors. 410,000 tested, 1.2% active; calls by dose curve; tested in HEK293T cells; also: read-out not given here; potency is read from the fitted curve at half-maximal effect; nearly all actives have a fitted effect of over 45% in size
Active calls of the source: *; [ ] = another dose, or the depositor's remark. % is scaled to controls: 0 for no effect and ±100 for the full control effect.

Screening CCC1=Nc2cc(C(=O)NC3CCC(C)CC3)ccc2Sc2ccc(C)cc21 (configuration not stated) returned HCMV antiviral -82*, LASV entry inh inconclusive, MARV entry inh inconclusive and FMDV inh -12%.
`CC1=NN(c2nc(-c3ccc(C)cc3)cs2)C(=O)C1N=Nc1cccc(O)c1` (configuration not stated) gave HCMV antiviral -25, LASV entry inh 3%, MARV entry inh inconclusive, HCV inhibitor -20% and FMDV inh -27%.
COc1ccc(NC(=S)NCCC(c2ccccc2)c2ccccc2)c(OC)c1 was read as HCMV antiviral -60*, LASV entry inh inconclusive, MARV entry inh inconclusive, HCV inhibitor inconclusive and FMDV inh -15%.
Screening CN(C)S(=O)(=O)c1ccc(N2CCCC2)c(C(=O)NCC2CCCCC2)c1 returned HCMV antiviral -39, HCV inhibitor 8.9µM* and FMDV inh -14%.
Brc1ccc(NC2=Nc3ccccc3CC2)cc1 was read as HCMV antiviral 76, LASV entry inh -26%, MARV entry inh -24%, HCV inhibitor 7% and FMDV inh 6%.
CCCCn1c(=O)[nH]c(=O)c2c(C(=O)OCC)cc(-c3cccs3)nc21 was read as HCMV antiviral -25, LASV entry inh inconclusive, MARV entry inh inconclusive, HCV inhibitor 10µM* and FMDV inh inconclusive.
For CC(C)c1ccc(NC(=O)COc2ccc(F)cc2C(=O)c2cnn(-c3ccccc3)c2)cc1 the results were HCMV antiviral -8, LASV entry inh inconclusive, MARV entry inh inconclusive, HCV inhibitor inconclusive and FMDV inh 4%.
Screening CC(NC(=O)Cc1ccc(S(=O)(=O)N2CCOCC2)s1)c1ccc(Br)cc1 (configuration not stated) returned HCMV antiviral -35, LASV entry inh 10%, MARV entry inh inconclusive, HCV inhibitor -6% and FMDV inh 0%.
Screening Cc1cnc(SCC2CCCO2)nc1C1CCCN(C(=O)c2ccc(S(N)(=O)=O)cc2)C1 (configuration not stated) returned FMDV inh 5%.
For COc1ccc(NC(=O)CCc2nc3cccnc3n2-c2ccccc2)c(OC)c1 the results were HCMV antiviral -14, LASV entry inh 6%[46.1 µM], MARV entry inh 18%[46.1 µM] and FMDV inh -18%.
For C=CCN1C(=O)/C(=C/c2ccc3c(c2)CCCN3CCC)C(=O)NC1=S the results were HCMV antiviral 121, LASV entry inh 14%, MARV entry inh 17%, HCV inhibitor -8% and FMDV inh 32µM*.
CCOC(=O)c1cnc(SC)nc1Oc1cccc(NS(=O)(=O)c2ccc(F)cc2)c1 was read as HCMV antiviral -19, LASV entry inh inconclusive, MARV entry inh -33%, HCV inhibitor inconclusive and FMDV inh 2%.
For C[C@]12CC[C@H](O)C[C@H]1CC[C@@H]1[C@@H]2C[C@@H](O)[C@]2(C)[C@@H](C3=CC(=O)OC3)CC[C@]12O the results were HCMV antiviral -100*, HCV inhibitor 0.56µM* and FMDV inh inconclusive.
`Cc1cc(C(=O)Nc2c(C)nn(Cc3ccccc3Cl)c2C)no1` gave HCMV antiviral -7, LASV entry inh -7%, MARV entry inh 1%, HCV inhibitor 5% and FMDV inh -2%.
For NC1N=CC(c2cc3ccccc3oc2=O)S1 (configuration not stated) the results were MARV entry inh -13%[46.1 µM].
For COc1ccc(/C=C2/SC(=S)N(CCCC(=O)N3CCN(C)CC3)C2=O)cc1 the results were HCMV antiviral -100*, LASV entry inh -11%, MARV entry inh inconclusive, HCV inhibitor -28% and FMDV inh 13%.
Screening COc1ccc(S(=O)(=O)NCCc2csc3nc(-c4ccc(Cl)cc4)nn23)cc1C returned HCMV antiviral 17, LASV entry inh 4%[46.1 µM] and FMDV inh -3%.
`CCCCN1C(=O)/C(=C/C=C2\Oc3ccccc3N2CC)SC1=S` gave HCMV antiviral -38, LASV entry inh 22%[46.1 µM], MARV entry inh inconclusive, HCV inhibitor -2% and FMDV inh 5%.
Screening CC(=O)Nc1ccc(NC(=O)COC(=O)c2c3c(nc4ccccc24)CCN(Cc2ccccc2)C3)cc1 returned HCMV antiviral 26, LASV entry inh inconclusive, MARV entry inh inconclusive, HCV inhibitor 13µM* and FMDV inh inconclusive.
Screening CCOC(=O)c1c[nH]n(-c2ccc(C)cc2)c1=O returned HCMV antiviral 68, LASV entry inh 3%[46.1 µM], MARV entry inh -1%[46.1 µM], HCV inhibitor 3% and FMDV inh 19%.
`O=C1CC(Sc2nnnn2C2CCCCC2)C(=O)N1c1ccccc1` (configuration not stated) gave HCMV antiviral -69*, LASV entry inh -17%, MARV entry inh -7% and HCV inhibitor inconclusive.
Screening CC(C)(C)c1ccc(CNc2cc(N3CCOCC3)ccc2[N+](=O)[O-])cc1 returned HCMV antiviral 3, LASV entry inh inconclusive, MARV entry inh inconclusive, HCV inhibitor 10µM* and FMDV inh -14%.
COc1ccc(OC)c(C2SCCN2S(=O)(=O)c2cccc(C(F)(F)F)c2)c1 (configuration not stated) was read as HCMV antiviral -61*, LASV entry inh -14%, MARV entry inh -24% and HCV inhibitor inconclusive.
For COc1ccc(-c2cn3c(C)c(C(=O)Nc4ccncc4)sc3n2)cc1 the results were HCMV antiviral -36, HCV inhibitor 4.5µM* and FMDV inh inconclusive.
O=C(Nc1ccc(Oc2ccccc2)cc1)c1csc([C@H]2C[C@H](O)[C@@H](CO)O2)n1 was read as HCMV antiviral -97* and FMDV inh 7.9µM*.
`CN(c1ccccc1)S(=O)(=O)c1ccc(C(=O)NCC(c2ccco2)N2CCCCC2)cc1` (configuration not stated) gave HCMV antiviral -63*, HCV inhibitor inconclusive and FMDV inh inconclusive.
For Cc1ccc2cccc(NC(=O)c3ccc(Br)o3)c2n1 the results were HCMV antiviral 142, LASV entry inh inconclusive, MARV entry inh -8%, HCV inhibitor 10µM* and FMDV inh 0%.
For COc1ccc(N2C(=O)CN(Cc3ccc(OC)c(OC)c3)C2=S)cc1 the results were HCMV antiviral -81*, LASV entry inh inconclusive, MARV entry inh -8%[46.1 µM], HCV inhibitor inconclusive and FMDV inh -21%.
For CC1(C(=O)O)C2CCC(O2)C1(C)C(=O)O (configuration not stated) the results were LASV entry inh 3.3µM* and MARV entry inh 4.1µM*.
Screening CC(=NNc1cc(C)c2cc(C)ccc2n1)c1ccccn1 returned HCMV antiviral -100*.
For O=C(Nc1ccc(F)c(Cl)c1)[C@@H]1O[C@H](CO)[C@H](O)[C@H](O)[C@H]1O the results were HCMV antiviral 41 and FMDV inh -10%.
